Among the data in PubChem BioAssay (Tox21) are Potency and outcome values, retold here.

In assay [1] the target is Nuclear receptor subfamily 1 group I member 3 (Homo sapiens) (UniProt Q14994). As to the kind of experiment: qHTS assay to identify small molecule agonists of the constitutive androstane receptor (CAR) signaling pathway (AID 1224839). Further: nearly all actives have a fitted effect of over 15% in size. Further: potency means the concentration at half of the fitted maximal effect. In a few lines:
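Using human hepatoma HepG2 cells engineered with hCAR and a CYP2B6-2.2kb reporter, 15-concentration compound series were incubated 24 h alongside PK11195 at 0.75 uM final, with luminescence quantified afterwards.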

A short description of assay [2]: qHTS assay to identify small molecule antagonists of the retinoid acid receptor (RAR) signaling pathway - cell viability counter screen (AID 1159551). Further: nearly all actives have a fitted effect of over 35% in size. Further: potency means the concentration at half of the fitted maximal effect. A digest of the protocol:
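Cytotoxicity counter screen: ATP content quantified by CellTiter-Glo luminescence in C3RL4 cells treated 6 hr at 37 C with compound and retinol (1 uM final). Cells plated at 1,000/well and cultured overnight before dosing.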
For orientation: Quantitative high-throughput screening tests each substance at several concentrations.

A short description of assay [3]: qHTS assay to identify small molecule agonists of the hypoxia (HIF-1) signaling pathway - cell viability counter screen (AID 1224844; calls by dose curve; further: nearly all actives have a fitted effect of over 50% in size). In a few lines:
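Cytotoxicity measured by CellTiter-Glo ATP luminescence in the wells also read for beta-lactamase signal. Cells were HRE-bla ME-180 (2,000/well, 0.5% dialyzed FBS), exposed to compounds for 17 h at 37C.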

Assay [4] can be described thus: qHTS RealTime-Glo MT Cell Viability Assay in HEK293 cells - 16 hour (AID 1224872). Further: potency means the concentration at half of the fitted maximal effect; nearly all actives have a fitted effect of over 50% in size. A digest of the protocol:
(§1)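 HEK293 cells seeded with NanoLuc/prosubstrate reagent, rested 5 h at 37 C, then dosed and kept at 37 C up to 40 h. Nonlytic real-time luminescence from viable cells read at 0, 8, 16, 24, 32 and 40 h.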

The nature of assay [5]: qHTS RealTime-Glo MT Cell Viability Assay in HepG2 cells - 8 hour (AID 1224873). Further: nearly all actives have a fitted effect of over 55% in size. In a few lines:
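HepG2 cells (600/well) mixed with RealTime-Glo MT reagent, settled 5 h at 37 C/5% CO2 before compound addition. Nonlytic NanoLuc luminescence from viable-cell prosubstrate reduction read repeatedly during 40 h treatment at 37 C.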

A short description of assay [6]: qHTS RealTime-Glo MT Cell Viability Assay in HEK293 cells - 24 hour (AID 1224886). Further: potency means the concentration at half of the fitted maximal effect; nearly all actives have a fitted effect of over 50% in size. A digest of the protocol:
as §1

A short description of assay [7]: qHTS assay to identify small molecule antagonists of the estrogen receptor beta (ER-beta) signaling pathway - cell viability counter screen (AID 1259382). Further: nearly all actives have a fitted effect of over 55% in size. Further: potency means the concentration at half of the fitted maximal effect. In a few lines: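 Cytotoxicity was measured in the same wells by CellTiter-Glo luminescence after 30 min at room temperature. Cells were ER-beta-bla HEK293T in charcoal-stripped serum, given compound together with 1 nM E2 and incubated 16 h at 37C.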

Assay [8] concerns the target Thyrotropin receptor (Homo sapiens) (UniProt P16473). As to the kind of experiment: qHTS assay to identify small molecule antagonists of the thyroid stimulating hormone receptor (TSHR) signaling pathway (AID 1259385; calls by dose curve; further: nearly all actives have a fitted effect of over 20% in size; further: potency means the concentration at half of the fitted maximal effect). In a few lines:
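TSHR-HEK293 cells (800/well) plated 18 h, then compounds with Ro20-1724 and TSH at 1.5 ng/mL final, 30 min at room temperature. cAMP quantified by HTRF (cAMP-d2/anti-cAMP-cryptate, 1 h); 15 concentrations in triplicate.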

Assay [9] has as its target Progesterone receptor (Homo sapiens) (UniProt P06401). As to the kind of experiment: qHTS assay to identify small molecule agonists of the progesterone receptor (PR) signaling pathway (AID 1346784; calls by dose curve; further: nearly all actives have a fitted effect of over 30% in size). A digest of the protocol:
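Using charcoal-stripped serum (2%) to limit endogenous steroids, PR-UAS-bla HEK 293T cells received compounds for 16 hr at 37C after 6 hr plating; beta-lactamase FRET fluorescence was recorded following 2 hr substrate loading at room temperature.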

In assay [10] the target is Thyrotropin-releasing hormone receptor (Homo sapiens) (UniProt P34981). As to the kind of experiment: qHTS assay to identify small molecule agonists of the thyrotropin-releasing hormone receptor (TRHR) signaling pathway (AID 1346891; calls by dose curve;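 further: HEK293 cells expressing TRHR with calcium dye readout; series mostly up to about 58 µM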). A digest of the protocol:
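In 1536-format, 1500 TRHR-Hek293 cells per well grew 18 h, took up calcium dye for 2 h at 37 °C, received compound, and were read kinetically; 15-point titrations, triplicates.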

Assay [11] in a line: Human pregnane X receptor (PXR) small molecule agonists, qHTS cell viability counter screen (AID 1346977). Further: nearly all actives have a fitted effect of over 50% in size. Further: potency means the concentration at half of the fitted maximal effect. In a few lines:
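Readout is CellTiter-Fluor fluorescence from PXR-Luc HepG2 cells. Plated cells rested 5hr, then were treated with compounds for 24hr at 37C and 5% CO2, with reagent present during the last hour.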

Assay [12] can be described thus: Caspase-3/7 induction in CHO-K1 cells by small molecules, qHTS cell viability counter screen (AID 1346979). Further: nearly all actives have a fitted effect of over 35% in size. Further: potency means the concentration at half of the fitted maximal effect. In a few lines:
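To flag cytotoxic compounds, treated CHO-K1 wild-type cells were given CellTiter-Fluor at 16hr and read fluorescently after 1hr at 37C; the caspase-3/7 luminescence was measured in these same wells.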

Assay [13] in a line: Caspase-3/7 induction in HepG2 cells by small molecules, qHTS cell viability counter screen (AID 1346981). Further: nearly all actives have a fitted effect of over 30% in size. Further: potency means the concentration at half of the fitted maximal effect. A digest of the protocol: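 CellTiter-Fluor fluorescence measured viability in the same wells used for Caspase-Glo 3/7. HepG2 (wild type) at 2,000 cells/well were pre-incubated 5 hr, dosed, and given reagent at 16 hr, with 1 hr further at 37C.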
Assay [14] addresses Cytochrome P450 2D6 (Homo sapiens) (UniProt P10635). Description: Cytochrome P450 Family 2 Subfamily D Member 6 (CYP2D6) small molecule antagonists: luciferase reporter qHTS assay (AID 1671196). Further: nearly all actives have a fitted effect of over 50% in size. Further: potency means the concentration at half of the fitted maximal effect. In a few lines:
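CYP2D6 activity was followed as luminescence from its luciferin product after a 1 h NADPH-driven reaction at room temperature. Enzyme-substrate mix and compound were pre-incubated for 10 min, and the signal was read 20 min after adding detection reagent.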
(In general: A reporter such as luciferase makes a cellular process visible.)

Assay [15] can be described thus: qHTS assay to identify small molecule agonists of the RXR signaling pathway - cell viability counter screen (AID 1159529). Further: nearly all actives have a fitted effect of over 50% in size. Further: potency means the concentration at half of the fitted maximal effect. A digest of the protocol:
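Viability read-out for the RXR-alpha agonist qHTS: luminescent CellTiter-Glo signal after 30 min at RT. HEK 293T bla reporter cells, 2% charcoal-stripped FBS, 16 hr compound incubation; tetraoctyl ammonium bromide as cytotoxic control.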

Assay [16] can be described thus: qHTS assay to identify small molecule antagonists of the estrogen related receptor signaling pathway with the pleiotropic PPARgamma coactivator (PGC) from Tox21 10K library - cell viability counter screen (AID 1224840; active means well fitted cell-killing curve with a large enough effect in the repeat runs, not every such curve was filed as active; further: nearly all actives have a fitted effect of over 40% in size; further: potency means the concentration at half of the fitted maximal effect). In a few lines: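 Counter-screen for cytotoxicity: after 17.5 h compound exposure at 37 C, CellTiter-Fluor reagent added to PGC/ERR cells for 30 min and fluorescence read. Cells were seeded at 2,000 per well 6 h before dosing.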

Assay [17] in a line: qHTS assay to identify small molecule agonists of the androgen receptor (AR) signaling pathway in the presence of an antagonist - cell viability counter screen (AID 1259379). Further: nearly all actives have a fitted effect of over 25% in size. Further: potency means the concentration at half of the fitted maximal effect. In a few lines:
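Cytotoxicity counter-screen run in the same wells as the nilutamide-challenged (3.0 µM final) AR agonist assay in MDA-kb2 cells. Compounds tested at 15 concentrations for 16 h, 37 °C without CO2; CellTiter-Fluor fluorescence read.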

A short description of assay [18]: qHTS assay to identify small molecule antagonists of the progesterone receptor (PR) signaling pathway - cell viability counter screen (AID 1346798). Further: nearly all actives have a fitted effect of over 50% in size. Further: potency means the concentration at half of the fitted maximal effect. A digest of the protocol: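 ATP content as viability readout: CellTiter-Glo luminescence, 30 min room temperature, in PR-UAS-bla HEK293T cells after 16 hr compound/R5020 treatment at 37C and 5% CO2.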
Assay [19] in a line: A CellTox Green Cytotoxicity Assay to monitor cytotoxicity in HEK293 cells - 32 hour (AID 1224881). Further: potency means the concentration at half of the fitted maximal effect; nearly all actives have a fitted effect of over 40% in size. A digest of the protocol: (§2)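 Fluorescence from a DNA-binding dye excluded by viable cells was measured repeatedly in the same HEK293 wells (600 cells/well) during continuous compound exposure at 37 C. Each assay gives one read point: 0, 8, 16, 24, 32 or 40 h.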
The nature of assay [20]: A CellTox Green Cytotoxicity Assay to monitor cytotoxicity in HEK293 cells - 24 hour (AID 1224875). Further: potency means the concentration at half of the fitted maximal effect; nearly all actives have a fitted effect of over 45% in size. In a few lines: as §2

Results filed as inconclusive are left out. The source made the active and inactive calls. Unless noted, the call rests on the fitted dose curve; in most records, active means well fitted curve in the direction sought with a large enough effect in the repeat runs; inconclusive means weak or mixed curves; inactive means no such curve, though single readings can be large; an effect the other way counts as inactive or inconclusive.

Sequence of Progesterone receptor (Homo sapiens) (P06401 whole entry, looked up): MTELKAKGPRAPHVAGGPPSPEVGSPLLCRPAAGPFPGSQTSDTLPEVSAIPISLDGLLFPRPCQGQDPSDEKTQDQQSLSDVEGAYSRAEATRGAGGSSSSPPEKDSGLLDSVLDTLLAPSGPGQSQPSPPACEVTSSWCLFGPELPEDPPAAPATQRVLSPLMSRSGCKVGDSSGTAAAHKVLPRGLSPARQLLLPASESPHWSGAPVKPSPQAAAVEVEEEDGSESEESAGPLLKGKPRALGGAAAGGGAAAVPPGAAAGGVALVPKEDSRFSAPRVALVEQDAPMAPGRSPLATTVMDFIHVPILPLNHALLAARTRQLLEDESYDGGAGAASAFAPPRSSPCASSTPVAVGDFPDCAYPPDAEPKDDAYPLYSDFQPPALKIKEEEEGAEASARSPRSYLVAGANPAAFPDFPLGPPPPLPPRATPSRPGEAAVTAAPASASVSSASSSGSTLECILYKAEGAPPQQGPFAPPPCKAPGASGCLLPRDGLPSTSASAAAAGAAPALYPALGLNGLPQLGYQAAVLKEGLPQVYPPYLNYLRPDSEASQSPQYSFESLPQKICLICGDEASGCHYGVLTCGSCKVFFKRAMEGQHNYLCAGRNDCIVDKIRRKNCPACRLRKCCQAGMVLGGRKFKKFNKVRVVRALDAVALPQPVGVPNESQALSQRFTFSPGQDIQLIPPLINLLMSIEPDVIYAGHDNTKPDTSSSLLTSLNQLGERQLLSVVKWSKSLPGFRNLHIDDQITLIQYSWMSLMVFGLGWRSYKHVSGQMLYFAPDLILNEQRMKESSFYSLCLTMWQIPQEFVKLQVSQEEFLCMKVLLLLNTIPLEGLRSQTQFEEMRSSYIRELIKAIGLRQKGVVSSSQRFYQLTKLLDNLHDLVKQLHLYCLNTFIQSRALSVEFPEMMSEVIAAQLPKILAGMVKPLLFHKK
Sequence of Cytochrome P450 2D6 (Homo sapiens) (P10635 whole entry, looked up): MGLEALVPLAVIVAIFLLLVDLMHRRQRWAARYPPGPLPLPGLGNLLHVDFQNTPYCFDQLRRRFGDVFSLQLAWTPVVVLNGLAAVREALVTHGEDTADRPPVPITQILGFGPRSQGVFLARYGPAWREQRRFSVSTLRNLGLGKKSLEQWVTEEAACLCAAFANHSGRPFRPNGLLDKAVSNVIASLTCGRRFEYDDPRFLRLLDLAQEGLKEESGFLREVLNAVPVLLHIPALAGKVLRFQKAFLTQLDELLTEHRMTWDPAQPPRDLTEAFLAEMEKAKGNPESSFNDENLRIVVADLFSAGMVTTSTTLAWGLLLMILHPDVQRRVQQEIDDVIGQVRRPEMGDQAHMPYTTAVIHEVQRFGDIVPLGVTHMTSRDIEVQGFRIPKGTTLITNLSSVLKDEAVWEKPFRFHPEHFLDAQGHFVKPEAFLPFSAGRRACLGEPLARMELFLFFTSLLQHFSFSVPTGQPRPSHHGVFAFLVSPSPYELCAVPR
Sequence of Thyrotropin receptor (Homo sapiens) (P16473 whole entry, looked up): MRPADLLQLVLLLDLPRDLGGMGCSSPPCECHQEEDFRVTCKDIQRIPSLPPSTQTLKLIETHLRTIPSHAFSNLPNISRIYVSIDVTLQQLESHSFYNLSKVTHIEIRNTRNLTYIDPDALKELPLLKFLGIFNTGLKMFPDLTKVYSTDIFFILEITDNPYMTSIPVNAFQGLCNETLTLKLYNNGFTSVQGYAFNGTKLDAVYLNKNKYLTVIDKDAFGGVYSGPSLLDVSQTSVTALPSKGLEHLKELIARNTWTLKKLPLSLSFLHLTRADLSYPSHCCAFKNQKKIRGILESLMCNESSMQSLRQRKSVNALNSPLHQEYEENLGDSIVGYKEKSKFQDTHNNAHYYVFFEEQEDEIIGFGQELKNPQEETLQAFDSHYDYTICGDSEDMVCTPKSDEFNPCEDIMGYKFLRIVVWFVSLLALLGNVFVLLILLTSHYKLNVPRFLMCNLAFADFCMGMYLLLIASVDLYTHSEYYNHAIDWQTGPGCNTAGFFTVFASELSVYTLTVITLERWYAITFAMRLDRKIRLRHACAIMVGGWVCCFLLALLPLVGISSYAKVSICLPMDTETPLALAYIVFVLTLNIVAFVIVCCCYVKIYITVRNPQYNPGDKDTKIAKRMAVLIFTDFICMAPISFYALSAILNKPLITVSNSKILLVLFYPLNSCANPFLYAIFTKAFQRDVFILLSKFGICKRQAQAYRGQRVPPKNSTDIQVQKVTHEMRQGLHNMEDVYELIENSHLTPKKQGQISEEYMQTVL
Sequence of Nuclear receptor subfamily 1 group I member 3 (Homo sapiens) (Q14994 whole entry, looked up): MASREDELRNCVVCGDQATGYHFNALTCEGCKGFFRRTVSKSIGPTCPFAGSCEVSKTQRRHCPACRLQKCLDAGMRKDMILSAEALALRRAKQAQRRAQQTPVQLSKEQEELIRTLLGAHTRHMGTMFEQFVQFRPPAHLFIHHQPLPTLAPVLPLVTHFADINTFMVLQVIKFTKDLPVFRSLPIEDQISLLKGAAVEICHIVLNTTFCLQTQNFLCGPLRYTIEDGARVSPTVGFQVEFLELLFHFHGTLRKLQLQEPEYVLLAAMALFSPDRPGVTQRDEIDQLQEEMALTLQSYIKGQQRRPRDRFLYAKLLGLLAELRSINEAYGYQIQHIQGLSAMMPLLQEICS
Sequence of Thyrotropin-releasing hormone receptor (Homo sapiens) (P34981 whole entry, looked up): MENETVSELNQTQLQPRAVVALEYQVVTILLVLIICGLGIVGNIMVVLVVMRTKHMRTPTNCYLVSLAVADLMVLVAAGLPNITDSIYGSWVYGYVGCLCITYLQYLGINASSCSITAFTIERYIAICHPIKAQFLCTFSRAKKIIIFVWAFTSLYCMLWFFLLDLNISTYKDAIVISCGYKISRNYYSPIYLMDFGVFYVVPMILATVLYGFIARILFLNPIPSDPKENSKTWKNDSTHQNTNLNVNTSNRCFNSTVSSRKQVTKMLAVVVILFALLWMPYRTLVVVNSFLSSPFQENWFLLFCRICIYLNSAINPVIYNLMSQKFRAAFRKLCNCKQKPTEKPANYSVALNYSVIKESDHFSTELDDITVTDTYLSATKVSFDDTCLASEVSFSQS

Regarding `O=C(c1ccc(Cl)cc1)c1ccc(Cl)cc1`, in [1], the Potency result is “inactive”.

On to `Cc1cc(C(C)(C)c2ccc(O)c(C)c2)ccc1O`, for which the Potency entry in assay [2], in assay [3], in [5], in assay [7] and in assay [8] was “inactive” in each case. The Potency in assay [1] was 29.2 µM (active); in [4], 20.8 µM (active); in assay [6], 20.8 µM (active); in [11] it was 20.7 µM (active); in assay [12] it was 41.2 µM (active); in assay [13] it was 46.2 µM (active). In [14], the Potency is 30.2 µM (active). Also, the result in assay [9] and in [10] was inactive.

Regarding `CO/C=C(/C(=O)OC)c1ccccc1Oc1cc(Oc2ccccc2C#N)ncn1`, the Potency in assay [15] is 41.5 µM (active); in assay [2], 32.7 µM (active); in assay [16], 36.7 µM (active); in [17] it was 23.1 µM (active); in assay [7], 54 µM (active); in assay [8], 61.1 µM (active). Besides, the Potency in assay [18] is 51.8 µM (active); in assay [11] it was 6.52 µM (active); in assay [12], 1.05 µM (active); in assay [13], 24.5 µM (active); in [14], 43.1 µM (active). Also, in [10], the result was inactive.

With `O=C(c1ccccc1)C(Cl)Cl`, the Potency result in [15], in assay [7] and in [18] was “inactive” each time. The Potency in assay [4] was 34.7 µM (active); in [19], 34.7 µM (active); in [6] it was 34.7 µM (active); in assay [12], 27.3 µM (active). Also, the call in assay [10] was inactive.

For `Oc1c(Cl)ccc(Cl)c1Cl`, in assay [9], the compound was called inactive.

As for `Clc1ccccc1-c1ccccc1Cl`, the Potency result in assay [16], in [5], in assay [17], in assay [7], in [11] and in assay [12] was “inactive” in each case. Moreover, the Potency result in assay [13] and in [14] was “inactive” in each case. For the same compound, the Potency is 35.2 µM (active) in assay [20] and 31.4 µM (active) in assay [19]. For the same compound, the compound was classed as inactive in assay [9] and in assay [10].

In the case of `CCc1cccc(CC)c1N`, the Potency result in assay [1] was “inactive”.

Consider `C=CC(=O)OCCCC`, for which, in [8], the Potency entry is “inactive”.

Consider `CC(C)(C)c1cc(C(C)(C)C)c(O)c(C(C)(C)C)c1`, for which the Potency in assay [1] was 8.63 µM (active).

As to `CC(C)(C)OCC1CO1` (configuration not stated), the Potency entry in assay [8] was “inactive”.
